Active and inactive are the calls of the source. How the source made its calls: active means hit-call score of the fitted dose curve at least 0.9, where 1 is the maximum; inactive means score below 0.9.
Target: Tyrosine-protein phosphatase non-receptor type 11 (Homo sapiens) (UniProt Q06124)
Assay: ERF_FR_ENZ_hPTPN11: Eurofins (ERF) Enzymatic Assay for human Phosphatase Receptor (PTPN11/SHP2)
Protocol: ERF_FR_ENZ_hPTPN11 is a biochemical, single-readout assay that uses extracted gene-proteins in a cell-free assay. Measurements were taken 0.5 hour after chemical dosing in a 96-well plate. See SHP2 Human Phosphatase Enzymatic Assay, PhosphataseProfiler.ERF_FR_ENZ_hPTPN11 is an assay component calculated from the ERF_FR_ENZ_hPTPN11 assay. It is designed to measure enzyme activity using a type of enzyme reporter as detected by fluorescence intensity with spectrophotometry technology.Data from the assay component ERF_FR_ENZ_hPTPN11 was analyzed at the assay endpoint, ERF_FR_ENZ_hPTPN11, in the positive analysis fitting direction relative to DMSO as the negative control and baseline of activity. Using a type of enzyme reporter, loss-of-signal activity can be used to understand changes in enzymatic activity as they relate to gene PTPN11. To generalize the intended target to other relatable targets, this assay endpoint is annotated to the phosphatase intended target family, where the subfamily is protein tyrosine phosphatase.
Human recombinant phosphatase PTPN11 (SHP-2) expressed in E. coli is used. Test compound and/or vehicle is preincubated with 45 ng/ml enzymeo for 15 minutes at 37 C in modified HEPES buffer pH 7.2. The reaction is initiated by addition of 100 uM DiFMUP for 60 minutes. Determination of the amount of DiFMU formed is read spectrofluorimetrically at 358 nm/450 nm. […]

Chain of Tyrosine-protein phosphatase non-receptor type 11 (Homo sapiens) (Q06124 whole entry, looked up): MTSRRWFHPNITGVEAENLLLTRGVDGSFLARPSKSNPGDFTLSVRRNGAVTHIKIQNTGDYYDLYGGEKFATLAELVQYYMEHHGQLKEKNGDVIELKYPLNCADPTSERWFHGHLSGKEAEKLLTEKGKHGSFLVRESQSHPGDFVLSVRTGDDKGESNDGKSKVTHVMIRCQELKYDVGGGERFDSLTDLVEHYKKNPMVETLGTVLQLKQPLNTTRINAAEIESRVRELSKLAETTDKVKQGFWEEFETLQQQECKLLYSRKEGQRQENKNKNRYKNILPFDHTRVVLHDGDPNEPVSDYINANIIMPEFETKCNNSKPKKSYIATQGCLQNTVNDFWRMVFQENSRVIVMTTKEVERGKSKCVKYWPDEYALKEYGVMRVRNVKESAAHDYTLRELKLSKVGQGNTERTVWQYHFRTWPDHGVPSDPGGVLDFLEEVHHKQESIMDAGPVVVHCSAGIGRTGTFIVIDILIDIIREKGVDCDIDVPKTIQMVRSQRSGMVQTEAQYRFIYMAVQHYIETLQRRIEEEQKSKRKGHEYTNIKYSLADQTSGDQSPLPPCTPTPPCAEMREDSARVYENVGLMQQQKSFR

Structure (SMILES)	AC50
O=C(/C=C/c1ccc(O)cc1)CC(=O)/C=C/c1ccc(O)cc1	280 pM (active)
